# PubChem BioAssay AID745 (Emory University Molecular Libraries Screening Center, 2007)
# The campaign covered roughly 33,000 compounds. About 40 (0.1%) were called active. Only a selection was taken, and actives are over-represented in it overall. Values without a mark were called inactive. Rule as the data show it: active = z-score below about -3; inactive = the rest.
# Assay: inhibitors of measles virus growth in cells, primary screen, measles RdRp inhibitor project, cell-based, single point, HTS (AID 745)
# Details: infected Vero cells, GFP fluorescence, 64 h; active compounds read low
row,SMILES,z-score
1,CCCC12CN3CC(C)(CN(C1)C3c1ccccc1Cl)C2=O (stereo unspecified),-0.48
2,COc1cccc(OC)c1C(=O)Oc1cccc2ccc(C)nc12,-0.39
3,Cc1onc(-c2ccccc2)c1C(=O)N1CCN(c2ccc(OCc3ccccc3)cc2)CC1,-0.43
4,COc1ccc(OC)c(C2Nc3cccc4cccc(c34)N2)c1,-0.45
5,CCOc1sc2nc(C)n(CC(=O)Nc3ccc(N(C)C)cc3)c(=O)c2c1C,-1.08
6,CC(C)c1ccc(NC(=O)c2ccc(NC3CCCC(C)C3C)c([N+](=O)[O-])c2)cc1 (stereo unspecified),-0.26
7,Cc1ccc(S(=O)(=O)N2CCCCCC2)cc1C(=O)Nc1ccc(Br)cc1,-0.48
8,CCOc1ccc(-c2cc(C(=O)N3CCN(Cc4ccc5c(c4)OCO5)CC3)c3ccccc3n2)cc1,0.33
9,CC(C)CC(=O)N1CCN(Cc2cccc(Cl)c2)CC1,-4 (active)
10,C=CCOc1ccc(NC(=O)C(=O)NC(C)c2ccccc2)cc1 (stereo unspecified),0.77
11,CCNS(=O)(=O)c1cc(-c2nnc(Nc3cccc(C(F)(F)F)c3)c3ccccc23)ccc1C,-0.06
12,CC(C)(C)c1nnc(Nc2ccc3c(c2)OCO3)[nH]c1=O,-0.67
13,COc1ccc(-c2cc(C(=O)Nc3sc4c(c3C(N)=O)CCCC4)no2)cc1,0.31
14,CCC(=O)Nc1cccc(-c2nc3ncccc3o2)c1,0.77
15,O=[N+]([O-])c1ccc(N2CCCCCC2)c(S(=O)(=O)N2CCOCC2)c1,-0.01
16,Cc1cccc(NC(N)=Nc2nc(CSc3ccc(Cl)cc3)cc(=O)[nH]2)c1,0.03
17,Cc1ccccc1C(=O)Nc1cccc(F)c1,1.39
18,COc1ccc2c(c1)c(C(=O)CNc1nc(C)c(C)s1)c(C)n2C,-1
19,COc1cc(NS(=O)(=O)c2ccc(NC(=O)CN3C(=O)c4ccccc4C3=O)cc2)ncn1,-0.53
20,O=C(Nc1ccccc1-c1nc2ccccc2s1)c1ccc(S(=O)(=O)N2CCCCCC2)cc1,0.69
21,Cc1cccc(C(=O)Nc2ccc(-c3nc4cc(C(C)(C)C)ccc4o3)cc2)c1,-0.77
22,COc1cccc(C(=O)Nc2ccc3nc(N4CCCCC4)cc(C)c3c2)c1,-0.1
23,CC(=O)Nc1cc(C(=O)N(C)CCC#N)ccc1Sc1ccc(Cl)cc1,-1.08

row,SMILES,z-score
1,COc1ccc(C2/C(=C(\O)c3ccccc3)C(=O)C(=O)N2CO)cc1 (stereo unspecified),-0.38
2,O=C(Nc1c2c(nn1-c1ccc(F)cc1)CS(=O)(=O)C2)c1ccccc1Cl,-1.44
3,COc1ccc(OC)c(C=Nc2oc(-c3ccccc3)c(-c3ccccc3)c2C#N)c1,-1
4,COc1ccc(NC(=O)CN(c2cc(C(F)(F)F)ccc2Cl)S(=O)(=O)c2ccccc2)cc1,-0.33
5,COc1ccc(C2C(C(=O)Nc3ccccc3F)=C(C)NC3=C2C(=O)CCC3)cc1OC (stereo unspecified),0.03
6,COc1ccc(-n2cnc3cc(C(=O)NC4CCCC4)ccc32)cc1,-0.86
7,COc1ccc(OC)c(NC(=O)c2c(NCc3ccc(C)o3)sc3c2CCC3)c1,-1.95
8,O=C(Nc1c(C(=O)N2CCC(Cc3ccccc3)CC2)cnn1-c1ccccc1)c1ccc(Br)cc1,0.43
9,CCC(C)NC(=O)C1(C)CCC(=O)N1CCN1CCCCCC1 (stereo unspecified),-0.27
10,Cc1cc(N2C(=O)c3ccccc3C2=O)ccc1Br,-1.04
11,CCOC(=O)Cc1nnc(NC(=O)c2ccc([N+](=O)[O-])cc2)s1,-0.27
12,O=C(CN1CCN(Cc2cccc(Cl)c2)C1=O)NC1CCCCCCC1,0.45
13,CCOC(=O)c1c(C)nc2c(C#N)c(C)n(-c3ccccc3)c2c1-c1ccc(Br)cc1,3.74
14,CCCCSc1nnc2c(n1)OC(c1ccc3c(c1)OCO3)N(C(C)=O)c1ccccc1-2 (stereo unspecified),0.17
15,O=C(COC(=O)c1ccc(N2C(=O)c3ccccc3C2=O)cc1)c1ccc(Cl)cc1,-1.36
16,Fc1ccccc1CSc1nc(NCC2CCCO2)c2ccccc2n1 (stereo unspecified),-1.9
17,O=C(NCc1ccccc1)c1ccc(CSCc2ccccc2Cl)o1,-0.18
18,COc1ccc(Cl)cc1NC(=O)CSc1nc2cc(OC)c(OC)cc2c2nc(C)nn12,-0.11
19,CCOC(=O)C1CCN(c2nc(-c3cccc(C)c3)nc3ccccc23)CC1,-0.19
20,Cc1ccc2nc(N3CCC(C(=O)NC4CCCCC4)CC3)[nH]c2c1,3.44
21,COc1cc(C2CC(=O)c3cnc(NC(C)=O)nc3C2)cc(OC)c1OC (stereo unspecified),1.22
22,COc1cc(C(=O)Nc2ccc(C(C)=O)cc2)cc(OC)c1OC,0.14
23,COc1ccc2nc(SCc3ccc(Cl)cc3)[nH]c2c1,0.1

row,SMILES,z-score
1,COc1ccc(C2C(C(=O)Nc3ccc(Br)cc3C)c3ccccc3C(=O)N2C)cc1 (stereo unspecified),-0.56
2,Cc1ccc(CNC(=O)CCSCc2cccc(Cl)c2)cc1,-0.79
3,CCOc1ccc(Nc2cc(C(=O)NCCN3CCCC3)c3ccccc3n2)cc1,-0.89
4,O=C1C2C3c4ccccc4C(Br)(c4ccccc43)C2C(=O)N1c1ccc([N+](=O)[O-])cc1 (stereo unspecified),-0.34
5,O=c1oc2ccc3ccccc3c2cc1-c1nc(-c2ccccc2)cs1,0.88
6,CCOCCOC(=O)C1=C(C)NC(=O)NC1c1cccc([N+](=O)[O-])c1 (stereo unspecified),4.15
7,S=c1[nH]c(-c2ccc(Cl)cc2)cn1-c1cccc(Cl)c1,-0.55
8,CN(C)c1ccc(C(O)(c2ccccc2)c2ccccc2)cc1,-0.51
9,COc1ccc(C=NCCC2(c3ccc(OC)cc3)CCOC(C)(C)C2)cc1 (stereo unspecified),-0.17
10,CC(=O)c1cccc(NC(=O)c2ccccc2C(=O)O)c1,-0.2
11,Cc1ccc(C(=O)Nc2ccc(Br)cn2)cc1C,-0.15
12,CC1(C)CC(=O)C2=C(C1)OC1=C(C(=O)CC(C)(C)C1)C2c1ccccc1C(=O)O,0.12
13,CCOc1ccccc1N(C)C(=O)C1c2cc(OC)c(OC)cc2C(=O)N(C)C1c1cccnc1 (stereo unspecified),1.17
14,Cn1ncc([N+](=O)[O-])c1C#N,-0.09
15,CC(=O)c1cccc(N2C(=O)c3ccc(C(=O)OCC(=O)c4cccc([N+](=O)[O-])c4)cc3C2=O)c1,-0.12
16,COC(=O)c1c(NC(=O)Cn2cnc([N+](=O)[O-])n2)sc2c1CCCC2,-0.06
17,COc1cc(CNc2ccc3[nH]c(=O)[nH]c3c2)ccc1OCc1cccs1,-1.62
18,C=CCC1(C#N)C(=S)NC(c2ccccc2)=C(C(=O)OCC)C1c1cccnc1 (stereo unspecified),1.37
19,CCC(=O)N1CCc2cc(Br)cc(S(=O)(=O)N3CCCC(C(=O)N4CCN(c5cccc(C(F)(F)F)c5)CC4)C3)c21 (stereo unspecified),-0.33
20,O=C(CN1C(=O)c2cccc3cccc1c23)N1CCCCCC1,0.09
21,Cc1ccc(C)c(OCCc2c(C)n[nH]c2C)c1,0
22,COC(=O)c1sc(=S)n(-c2ccc(OC)c(Cl)c2)c1N,0.31
23,CCOC(=O)c1c(O)cc2ccccc2c1O,0.14

row,SMILES,z-score
1,CC(C)Sc1oc(-c2ccc(F)cc2)nc1S(=O)(=O)c1ccc(Cl)cc1,-1.46
2,COc1ccc(C2Nc3ccccc3C(=O)N2c2ccc(Cl)cc2)cc1COc1ccccn1 (stereo unspecified),0.19
3,CCCn1c(C(C)NC(=O)C(C)(C)C)nc2ccccc21 (stereo unspecified),-0.58
4,O=C(Cc1c(C(=O)O)[nH]c2ccc(Cl)cc12)NCc1ccc2c(c1)OCO2,1.5
5,CC(=O)NC1=NN(C(C)=O)C(c2ccc3c(c2)OCO3)S1 (stereo unspecified),-0.09
6,Nc1nnc2c(n1)-c1ccccc1C2=O,0.84
7,O=P(Cc1cccc(CP(=O)(c2ccccc2)c2ccccc2)n1)(c1ccccc1)c1ccccc1,-1.8
8,O=C1C2C3C=CC(C3)C2C(=O)N1c1ccc(Nc2ccc3c(c2)CCC3)c([N+](=O)[O-])c1 (stereo unspecified),-1.35
9,CCn1cc(C(=O)NCCCN2CCCCCC2)c2cc(OC)c(OC)cc2c1=O,-0.6
10,COC(=O)c1ccc(Sc2ccc(C)cc2)c([N+](=O)[O-])c1,0.34
11,CC(=O)N1CCc2cc(Br)cc(S(=O)(=O)NCCCN3CCCCCC3)c21,0.64
12,O=C(CSc1nc2c([nH]c3ccccc32)c(=O)n1-c1cccc(Cl)c1)Nc1nccs1,-1.08
13,CC(C)c1ccccc1NC(=O)c1ccccc1,0.08
14,O=C(NCc1ccc(F)cc1)c1ccc2c(=O)n(C3CCCC3)c(=S)[nH]c2c1,-0.53
15,CCCCNC(=O)c1ccc[nH]c1=S,0.16
16,CC1CC(C)(C)NC(=S)N1CCC(=O)Nc1ccc(OC(F)(F)F)cc1 (stereo unspecified),-0.78
17,COc1ccccc1-c1nc2nc(C)cc(=O)n2[nH]1,-0.19
18,N#Cc1c(NC(=O)CCCC(=O)O)sc2c1CCCC2,-0.15
19,O=C(Nc1ncnc2sc3c(c12)CCCC3)c1ccccc1,0.41
20,Cc1ccc2nsnc2c1S(=O)(=O)Nc1ccc(Br)cc1,-1.76
21,CCOC(=O)c1sc(NC(=O)COc2ccc(C(C)C)c(C)c2)nc1C,-0.5
22,Cc1nn(C)c(C)c1S(=O)(=O)Nc1ccc(C(C)C)cc1,-0.07
